PubChem BioAssay (EPA / NIEHS)
“And” between values parts separate entries of the source, which are not always exact repeats. Identical values can stand only once. Results filed as inconclusive are left out. The source holds several records for some structures; these can differ, active in one and inactive in another. The source made the active and inactive calls. How the source made its calls, unless noted: active means hit-call score of the fitted dose curve at least 0.9, where 1 is the maximum; inconclusive means response in the unintended direction; inactive means score below 0.9.

Legend:
[1] = molecular target: rat Glutamate, AMPA Site (AMPA), Gria1 (gene 50592) (UniProt P19490); assay: NVS_LGIC_rAMPA: NovaScreen (NVS) Ligand-Gated Ion Channel Assay for rat Glutamate, AMPA Site (AMPA) (AID 2283324)
Sequence of rat Glutamate, AMPA Site (AMPA), Gria1 (gene 50592) (P19490 whole entry, looked up): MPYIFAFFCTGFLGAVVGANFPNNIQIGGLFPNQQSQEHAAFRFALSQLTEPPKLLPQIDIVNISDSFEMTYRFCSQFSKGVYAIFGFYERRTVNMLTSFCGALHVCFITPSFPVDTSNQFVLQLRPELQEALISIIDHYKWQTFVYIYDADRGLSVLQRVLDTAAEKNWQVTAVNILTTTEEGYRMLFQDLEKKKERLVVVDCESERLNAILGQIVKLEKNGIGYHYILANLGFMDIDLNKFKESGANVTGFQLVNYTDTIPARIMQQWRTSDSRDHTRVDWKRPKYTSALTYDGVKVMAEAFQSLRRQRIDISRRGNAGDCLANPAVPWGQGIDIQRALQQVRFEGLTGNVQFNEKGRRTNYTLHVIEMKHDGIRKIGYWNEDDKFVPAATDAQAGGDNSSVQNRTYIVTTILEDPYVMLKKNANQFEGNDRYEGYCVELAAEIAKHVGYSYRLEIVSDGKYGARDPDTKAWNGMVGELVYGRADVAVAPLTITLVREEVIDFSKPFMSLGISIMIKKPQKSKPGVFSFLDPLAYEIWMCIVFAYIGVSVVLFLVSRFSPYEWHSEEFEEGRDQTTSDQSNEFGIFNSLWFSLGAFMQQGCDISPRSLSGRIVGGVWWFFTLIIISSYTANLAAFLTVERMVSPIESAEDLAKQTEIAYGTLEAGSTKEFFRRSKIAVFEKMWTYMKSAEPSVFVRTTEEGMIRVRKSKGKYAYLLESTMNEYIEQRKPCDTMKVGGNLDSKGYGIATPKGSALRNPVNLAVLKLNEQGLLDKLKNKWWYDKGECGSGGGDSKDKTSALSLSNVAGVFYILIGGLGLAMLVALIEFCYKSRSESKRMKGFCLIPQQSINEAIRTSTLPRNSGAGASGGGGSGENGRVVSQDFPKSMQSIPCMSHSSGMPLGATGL
How it was run: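 Rat forebrain membranes; radioligand binding read 1 h after dosing by filtration and scintillation counting. Duplicate single-point screen at 25 uM, then concentration-response to 50 uM for threshold hits (e.g. 30% inhibition); loss of signal vs DMSO.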

[2] = molecular target: rat Glutamate, NMDA Agonist Site (GluNMDA), Grin1 (gene 24408) (UniProt P35439); assay: NVS_LGIC_rGluNMDA_Agonist: NovaScreen (NVS) Ligand-Gated Ion Channel Assay for rat Glutamate, NMDA Agonist Site (GluNMDA) (AID 2283327)
How it was run: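 Rat forebrain membranes, radioligand binding in the agonist-site protocol; 1 h after dosing; filter-based scintillation counting. Single-concentration duplicate screen at 25 uM, then concentration-response up to 50 uM for actives; gain-of-signal vs DMSO.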

[3] = molecular target: human Peripheral-type Benzodiazepine Receptor (PBR), TSPO (gene 706) (UniProt P30536); assay: NVS_MP_hPBR: NovaScreen (NVS) Membrane Protein Assay for human Peripheral-type Benzodiazepine Receptor (PBR) (AID 2283331);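 further: hits reduce radioligand binding relative to DMSO baseline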
Sequence of human Peripheral-type Benzodiazepine Receptor (PBR), TSPO (gene 706) (P30536 whole entry, looked up): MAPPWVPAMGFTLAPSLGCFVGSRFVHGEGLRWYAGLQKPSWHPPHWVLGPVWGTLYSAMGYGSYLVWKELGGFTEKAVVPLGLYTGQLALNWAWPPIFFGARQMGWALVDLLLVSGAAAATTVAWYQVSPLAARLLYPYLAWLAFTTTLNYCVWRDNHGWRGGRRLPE
How it was run: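 Scintillation counts of filter-bound radioligand served as read-out after 1 h chemical dosing of human colonic membrane preparations. Activity was scored as signal loss against DMSO; initial duplicates at 25 uM, confirmatory concentration series afterward.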

[4] = molecular target: rat Peripheral-type Benzodiazepine Receptor (PBR), Tspo (gene 24230) (UniProt P16257); assay: NVS_MP_rPBR: NovaScreen (NVS) Membrane Protein Assay for rat Peripheral-type Benzodiazepine Receptor (PBR) (AID 2283335)
How it was run: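 Rat kidney membranes; radioligand binding with displacement, filter-based scintillation counting, 1 h incubation. Primary screen in duplicate at 25 uM, actives followed in concentration series; loss of binding vs DMSO.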

[5] = molecular target: rat Glutamate, MK-801 Agonist Site (GluNMDA_MK801), Grin1 (gene 24408) (UniProt P35439); assay: NVS_LGIC_rGluNMDA_MK801_Agonist: NovaScreen (NVS) Ligand-Gated Ion Channel Assay for rat Glutamate, MK-801 Agonist Site (GluNMDA_MK801) (AID 2283340)
How it was run: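 Radioligand binding at MK-801 site in rat forebrain membranes, 1.5 h incubation, filter-based scintillation counting. Initially 25 uM in duplicate; actives then run in concentration-response up to 50 uM, fitted for gain of signal versus DMSO.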

[6] = molecular target: chimpanzee Androgen Receptor (AR), AR (gene 747460) (UniProt O97775); assay: NVS_NR_cAR: NovaScreen (NVS) Nuclear Receptor Binding Assay for chimpanzee Androgen Receptor (AR) (AID 2283346);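 further: radioligand displacement from AR measured by scintillation counting in a cell-free assay; a loss of bound radioligand signal versus DMSO counts as binding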
Sequence of chimpanzee Androgen Receptor (AR), AR (gene 747460) (O97775 whole entry, looked up): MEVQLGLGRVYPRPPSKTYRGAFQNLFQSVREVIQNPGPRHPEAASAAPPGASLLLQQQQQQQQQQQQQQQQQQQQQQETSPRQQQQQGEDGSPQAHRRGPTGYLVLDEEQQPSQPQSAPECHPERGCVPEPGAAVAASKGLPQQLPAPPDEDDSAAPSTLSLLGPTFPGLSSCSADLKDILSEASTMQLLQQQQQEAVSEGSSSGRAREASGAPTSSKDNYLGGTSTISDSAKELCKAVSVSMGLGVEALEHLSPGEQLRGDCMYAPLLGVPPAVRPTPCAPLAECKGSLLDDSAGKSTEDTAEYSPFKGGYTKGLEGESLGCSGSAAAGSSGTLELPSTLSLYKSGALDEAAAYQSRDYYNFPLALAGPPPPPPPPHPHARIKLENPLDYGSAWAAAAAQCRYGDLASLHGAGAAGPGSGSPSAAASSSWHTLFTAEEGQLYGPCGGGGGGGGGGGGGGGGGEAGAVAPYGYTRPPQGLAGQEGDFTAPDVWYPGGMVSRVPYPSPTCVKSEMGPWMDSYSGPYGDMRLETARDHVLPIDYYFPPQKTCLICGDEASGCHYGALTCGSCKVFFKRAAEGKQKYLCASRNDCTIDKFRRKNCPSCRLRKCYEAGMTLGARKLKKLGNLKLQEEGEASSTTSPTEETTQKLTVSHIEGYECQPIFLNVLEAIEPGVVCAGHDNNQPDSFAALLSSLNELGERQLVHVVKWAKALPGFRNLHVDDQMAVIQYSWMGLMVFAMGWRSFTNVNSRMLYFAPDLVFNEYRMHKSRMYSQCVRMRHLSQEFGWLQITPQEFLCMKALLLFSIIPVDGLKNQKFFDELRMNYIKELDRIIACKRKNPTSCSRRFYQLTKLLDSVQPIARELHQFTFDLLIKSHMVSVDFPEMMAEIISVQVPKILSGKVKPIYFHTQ
How it was run: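 Cell-free competition binding with insect-cell (Sf9/Sf21) extracted chimpanzee AR; scintillation signal from lysate at 72 h. Screened in duplicate at 25 uM, then concentration-response for actives; fitting relative to DMSO.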

[7] = molecular target: rat Thyrotropin Releasing Hormone Receptor (TRH), Trhr (gene 25570) (UniProt Q01717); assay: NVS_GPCR_rTRH: NovaScreen (NVS) G Protein-Coupled Receptor Assay for rat Thyrotropin Releasing Hormone Receptor (TRH) (AID 2283329);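 further: hit means lower bound tracer signal versus DMSO baseline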
Sequence of rat Thyrotropin Releasing Hormone Receptor (TRH), Trhr (gene 25570) (Q01717 whole entry, looked up): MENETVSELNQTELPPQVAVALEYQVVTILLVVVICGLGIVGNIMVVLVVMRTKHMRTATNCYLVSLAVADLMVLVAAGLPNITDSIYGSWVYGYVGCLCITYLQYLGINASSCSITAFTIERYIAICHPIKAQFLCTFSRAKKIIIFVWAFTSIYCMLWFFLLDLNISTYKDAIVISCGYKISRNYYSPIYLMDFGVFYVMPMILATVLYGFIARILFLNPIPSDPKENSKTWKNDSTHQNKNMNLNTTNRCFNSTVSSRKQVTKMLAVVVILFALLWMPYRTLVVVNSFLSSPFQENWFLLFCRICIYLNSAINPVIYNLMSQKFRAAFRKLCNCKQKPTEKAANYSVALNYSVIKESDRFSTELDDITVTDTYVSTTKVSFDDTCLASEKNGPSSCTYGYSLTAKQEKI
How it was run: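 Test compounds are screened at 25 uM in duplicate against radioligand binding in rat forebrain membranes, with active pairs followed up over a concentration range. Detection uses filter-based radiodetection after a 4 h exposure.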

[8] = molecular target: human Constitutive Androstane Receptor (CAR), NR1I3 (gene 9970) (UniProt Q14994); assay: NVS_NR_hCAR_Antagonist: NovaScreen (NVS) Nuclear Receptor Binding Assay for human Constitutive Androstane Receptor Antagonism (CAR) (AID 2283344)
Sequence of human Constitutive Androstane Receptor (CAR), NR1I3 (gene 9970) (Q14994 whole entry, looked up): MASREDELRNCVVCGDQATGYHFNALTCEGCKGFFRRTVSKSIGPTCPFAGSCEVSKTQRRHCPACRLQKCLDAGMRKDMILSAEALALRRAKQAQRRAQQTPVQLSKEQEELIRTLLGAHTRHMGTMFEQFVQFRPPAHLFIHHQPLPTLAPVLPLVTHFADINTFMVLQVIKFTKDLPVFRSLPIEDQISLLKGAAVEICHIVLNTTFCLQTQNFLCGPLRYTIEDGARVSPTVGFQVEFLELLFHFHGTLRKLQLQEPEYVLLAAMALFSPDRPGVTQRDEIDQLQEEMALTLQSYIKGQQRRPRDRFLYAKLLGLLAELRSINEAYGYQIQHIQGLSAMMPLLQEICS
How it was run: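 Cell-free TR-FRET binding read 1 h after dosing, antagonist mode; loss of signal versus DMSO baseline. Primary screen in duplicate at a single 25 uM; actives retested in concentration series.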

[9] = molecular target: bovine Estrogen Receptor (ER), ESR1 (gene 407238) (UniProt P49884); assay: NVS_NR_bER: NovaScreen (NVS) Nuclear Receptor Binding Assay for bovine Estrogen Receptor (ER) (AID 2283345);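 further: actives lower the bound radioligand count which means they displace the ER ligand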
Sequence of bovine Estrogen Receptor (ER), ESR1 (gene 407238) (P49884 whole entry, looked up): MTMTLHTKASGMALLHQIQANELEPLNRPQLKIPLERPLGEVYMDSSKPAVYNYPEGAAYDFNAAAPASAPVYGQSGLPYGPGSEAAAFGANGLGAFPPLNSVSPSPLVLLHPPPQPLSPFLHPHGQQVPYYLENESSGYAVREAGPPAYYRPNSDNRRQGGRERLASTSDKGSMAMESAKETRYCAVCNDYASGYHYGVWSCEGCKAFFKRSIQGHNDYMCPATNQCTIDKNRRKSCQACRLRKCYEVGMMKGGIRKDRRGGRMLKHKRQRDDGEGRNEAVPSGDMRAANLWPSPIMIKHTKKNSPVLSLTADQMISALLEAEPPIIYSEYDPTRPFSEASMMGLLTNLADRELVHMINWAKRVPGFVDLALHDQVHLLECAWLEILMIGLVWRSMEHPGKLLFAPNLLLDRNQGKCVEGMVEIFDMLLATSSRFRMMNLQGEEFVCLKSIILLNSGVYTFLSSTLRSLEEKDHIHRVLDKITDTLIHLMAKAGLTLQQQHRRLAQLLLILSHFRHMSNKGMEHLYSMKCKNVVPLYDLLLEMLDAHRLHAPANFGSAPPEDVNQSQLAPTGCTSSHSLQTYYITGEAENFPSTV
How it was run: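 Bovine uterine membranes; tritiated or iodinated radioligand; competitive displacement; 18 h; scintillation read; DMSO negative control; 25 uM duplicates, then concentration series for actives.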

[10] = molecular target: Estrogen receptor (Homo sapiens) (UniProt P03372); assay: NVS_NR_hER: NovaScreen (NVS) Nuclear Receptor Binding Assay for human Estrogen Receptor (ER) (AID 2283348)
Sequence of Estrogen receptor (Homo sapiens) (P03372 whole entry, looked up, the tested form may be a part): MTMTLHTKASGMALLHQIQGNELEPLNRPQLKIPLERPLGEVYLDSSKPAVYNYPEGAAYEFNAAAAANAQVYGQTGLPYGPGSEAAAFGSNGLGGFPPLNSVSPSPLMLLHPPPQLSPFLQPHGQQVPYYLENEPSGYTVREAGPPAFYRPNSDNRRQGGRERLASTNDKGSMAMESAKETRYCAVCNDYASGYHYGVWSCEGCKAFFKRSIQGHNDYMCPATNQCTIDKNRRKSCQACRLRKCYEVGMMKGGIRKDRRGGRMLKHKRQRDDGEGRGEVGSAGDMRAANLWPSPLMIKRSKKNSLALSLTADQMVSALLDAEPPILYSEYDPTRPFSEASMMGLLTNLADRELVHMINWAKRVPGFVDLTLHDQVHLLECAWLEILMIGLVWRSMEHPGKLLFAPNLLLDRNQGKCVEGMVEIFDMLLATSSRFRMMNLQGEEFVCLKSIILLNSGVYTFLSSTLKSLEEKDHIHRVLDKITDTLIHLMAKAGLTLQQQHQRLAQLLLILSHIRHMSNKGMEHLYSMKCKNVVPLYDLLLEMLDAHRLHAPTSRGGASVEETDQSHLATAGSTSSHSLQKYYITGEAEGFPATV
How it was run: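 Scintillation signal from bound radioligand was measured 18 hours after chemical addition to cell-free MCF7 protein extracts, with DMSO as baseline. Activity was scored as signal loss; compounds ran first at 25 uM in duplicate.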

[11] = molecular target: Estrogen receptor (Homo sapiens) (UniProt P03372); assay: OT_ER_ERaERa_1440: Odyssey Thera (OT) 24-hour HEK293T Protein-Complementation Assay for Estrogen Receptor-alpha/-alpha Homodimer (AID 2283349);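 further: hits raise fluorescence above DMSO for agonists and antagonists alike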
How it was run: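 Protein-fragment complementation between two human ERα ligand-binding domains (aa 310-547) in stably transfected HEK293T cells was monitored after 24 h treatment, using fluorescence intensity relative to vehicle controls.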

[12] = molecular target: Small conductance calcium-activated potassium channel protein 1 (Rattus norvegicus) (UniProt P70606); assay: NVS_IC_rKCaCh: NovaScreen (NVS) Ion Channel Assay for rat Potassium Channel, Ca2+ Act., VI (KCaCh) (AID 2283336)
How it was run: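 Radioligand binding to rat forebrain membranes, cell-free, read 1 hour after dosing by filter-based scintillation counting. Compounds first run in duplicate at 25 uM, actives then in concentration series; loss of signal vs DMSO indicates displacement.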

[13] = molecular target: human Serotonin, 5-Hydroxytryptamine Receptor 3 (5HT3), HTR3A (gene 3359) (UniProt P46098); assay: NVS_LGIC_h5HT3: NovaScreen (NVS) Ligand-Gated Ion Channel Assay for human Serotonin, 5-Hydroxytryptamine Receptor 3 (5HT3) (AID 2283325)
How it was run: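 Radioligand displacement binding to human 5-HT3 from HEK293 membranes, read by filter-based scintillation counting after 1 h. Screen at 25 uM in duplicate; chemicals passing threshold were retested in concentration-response up to 50 uM.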

[14] = molecular target: human Androgen Receptor (AR), AR (gene 367) (UniProt P10275); assay: NVS_NR_hAR: NovaScreen (NVS) Nuclear Receptor Binding Assay for human Androgen Receptor (AR) (AID 2283332)
Sequence of human Androgen Receptor (AR), AR (gene 367) (P10275 whole entry, looked up): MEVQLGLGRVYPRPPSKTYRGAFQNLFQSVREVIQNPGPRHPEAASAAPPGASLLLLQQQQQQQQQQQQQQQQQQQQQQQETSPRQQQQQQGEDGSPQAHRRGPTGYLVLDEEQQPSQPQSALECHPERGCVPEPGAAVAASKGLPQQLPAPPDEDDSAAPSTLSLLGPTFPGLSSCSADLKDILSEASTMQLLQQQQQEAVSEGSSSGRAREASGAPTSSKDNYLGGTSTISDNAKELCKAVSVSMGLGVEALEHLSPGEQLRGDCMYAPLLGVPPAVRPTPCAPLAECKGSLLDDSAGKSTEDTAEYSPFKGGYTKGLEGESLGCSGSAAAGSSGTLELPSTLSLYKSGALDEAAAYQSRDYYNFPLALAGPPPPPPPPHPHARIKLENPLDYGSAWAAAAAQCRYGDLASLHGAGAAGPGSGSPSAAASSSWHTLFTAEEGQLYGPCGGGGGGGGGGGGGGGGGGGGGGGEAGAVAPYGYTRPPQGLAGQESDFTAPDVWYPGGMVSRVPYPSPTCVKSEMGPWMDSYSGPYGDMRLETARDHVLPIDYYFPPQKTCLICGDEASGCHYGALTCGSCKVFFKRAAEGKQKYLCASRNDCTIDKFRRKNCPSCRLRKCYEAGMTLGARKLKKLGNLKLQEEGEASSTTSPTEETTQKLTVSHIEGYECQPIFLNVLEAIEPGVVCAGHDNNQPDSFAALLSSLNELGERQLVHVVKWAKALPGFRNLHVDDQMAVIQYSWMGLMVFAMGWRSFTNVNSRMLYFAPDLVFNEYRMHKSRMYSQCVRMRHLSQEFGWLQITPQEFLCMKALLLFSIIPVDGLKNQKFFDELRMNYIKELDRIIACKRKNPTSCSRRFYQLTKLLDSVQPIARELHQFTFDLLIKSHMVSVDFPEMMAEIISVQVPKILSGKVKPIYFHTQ
How it was run: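 Radioligand competitive binding, scintillation read-out, in cell-free extract from LnCAP, measured 20 h after dosing. Screened first in duplicate at 25 uM, then concentration series for actives; activity fitted against DMSO.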

[15] = NVS_IC_rCaBTZCHL: NovaScreen (NVS) Ion Channel Assay for Calcium Channel, Type L, Benzothiazepine Site (CaBTZCHL) (AID 2283337)
How it was run: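 Scintillation counting of filter-bound radioligand gave the read-out, with reduced binding versus DMSO scored as activity. Membranes came from rat cortex and were read 1.5 h after compound addition. Chemicals were screened first in duplicate at 25 uM.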

[16] = molecular target: Voltage-gated inwardly rectifying potassium channel KCNH2 (Homo sapiens) (UniProt Q12809); assay: NVS_IC_hKhERGCh: NovaScreen (NVS) Ion Channel Assay for human Potassium Channel ERG (KhERGCh) (AID 2283333)
How it was run: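 Cell-free radioligand competition binding on hERG protein extracted from CHO cells, read by filter-based scintillation counting 0.75 h after dosing. Primary screen at 25 uM in duplicate, actives followed in concentration series. Signal loss fitted versus DMSO.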

[17] = molecular target: Glutamate receptor ionotropic, kainate 1 (Rattus norvegicus) (UniProt P22756); assay: NVS_IC_rKAR: NovaScreen (NVS) Ion Channel Assay for rat Kainic Acid Receptors (KAR) (AID 2283334; active means hit-call score of the fitted dose curve at least 0.9, where 1 is the maximum; inactive means score below 0.9)
How it was run: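 Radioligand displacement binding using rat forebrain membranes, 1 h incubation, filter-based scintillation counting. Screened in duplicate at 25 uM, with actives retested in concentration-response up to 50 uM; fitted against DMSO.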

[18] = tested on: guinea pig Histamine Receptor (H2), gene 100729734; assay: NVS_GPCR_gH2: NovaScreen (NVS) G Protein-Coupled Receptor Assay for guinea pig Histamine Receptor (H2) (AID 2283342)
How it was run: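 Radioligand displacement on guinea pig striatal membranes, 1 h after dosing, filter-based scintillation counting; loss of signal versus DMSO. Single-point screen at 25 uM in duplicate, then concentration-response up to 50 uM.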

Measured: AC50

S=C(S)NCCNC(=S)S.[Mn+2].[S-]C([S-])=NCCN=C([S-])[S-].[Zn+2]
active: [1] 4.81 µM | [3] 9.51 µM and 4.71 µM and 3.45 µM | [5] 17.3 µM and 25 µM | [6] 12.5 µM
inactive: [1] | [2] | [4]

S=C([S-])NCCNC(=S)[S-].[Mn+2]
active: [4] 15.3 µM
inactive: [1] | [2] | [3] | [5]

CCCCCCC(C)OC(=O)COc1nc(F)c(Cl)c(N)c1Cl (centres undefined)
active: [4] 3.75 µM
inactive: [3]

CC1(C)C(C=C(Cl)Cl)C1C(=O)OCc1cccc(Oc2ccccc2)c1 (centres undefined)
inactive: [7] | [4] | [8] | [9] | [10] | [11]
active: [3] 40.2 µM

CC(=O)[C@H]1CC[C@H]2[C@@H]3CCC4=CC(=O)CC[C@]4(C)[C@H]3CC[C@]12C
inactive: [12] | [9] | [10] | [11]
active: [3] 1.75 µM and 1.51 µM and 4.64 µM | [9] 12.4 µM

CCCCOCCOCCOCc1cc2c(cc1CCC)OCO2
inactive: [8]
active: [3] 26.9 µM | [4] 12.3 µM

CC(C)(c1ccc(O)cc1)c1ccc(O)cc1
inactive: [13] | [3] | [14] | [4] | [15] | [9] | [10] | [11]
active: [2] 19.7 µM and 25.4 µM and 15 µM | [14] 9.86 µM [middle of 4 runs] | [4] 6.73 µM and 25 µM | [8] 90.5 nM and 367 nM | [6] 16.5 µM and 17.8 µM and 25.4 µM

C=CCOC(Cn1ccnc1)c1ccc(Cl)cc1Cl (centres undefined)
inactive: [17] | [5]
active: [7] 17 µM | [3] 10.6 µM | [16] 12.5 µM | [4] 8.58 µM | [18] 6.78 µM | [8] 9.8 µM | [6] 9.9 µM

CC(=O)S[C@@H]1CC2=CC(=O)CC[C@]2(C)[C@H]2CC[C@@]3(C)[C@@H](CC[C@@]34CCC(=O)O4)[C@H]12
inactive: [2] | [7] | [3] | [9] | [10] | [11]
active: [6] 6.35 nM and 29.2 nM
